Bead autofluor: flagged as autofluorescent in microsphere protease counterscreen; compound autofluorescence counterscreen, microsphere flow cytometry; hits give high values; fluorescence intensity (concentration not given with the values); actives 3.1% (n = 360,000); in the data active = fluorescence intensity above about 16000; inconclusive = no clear call, values can overlap the other calls
BoNT A protease: BoNT/A light chain protease inhibitors, primary screen, biochemical, flow cytometry, MLPCN library. Botulinum neurotoxin type A light chain protease (Clostridium botulinum A str. ATCC 3502). multiplex microsphere protease substrate cleavage. inhibition, % at 10 µM. actives 0.17% (n = 360,000). AID 588499, 2011; note: plate controls were buffer without enzyme for full effect and enzyme alone for no effect
BoNT F protease: BoNT/F light chain protease inhibitors, primary screen, biochemical, flow cytometry, MLPCN library; Multiplex microsphere protease cleavage assay; actives 0.22% (n = 360,000); AID 588497, 2011; inhibition, % at 10 µM; Botulinum neurotoxin type F light chain protease (Clostridium botulinum); in the data active = inhibition above about 35%, passing the limit was not always enough; inconclusive = no clear call, values can overlap the other calls; note: plate controls were buffer without enzyme for full effect and enzyme alone for no effect
Anthrax LF prot: Bacillus anthracis LF protease inhibitors, primary screen, biochemical, multiplex microsphere, MLPCN library; actives 0.12% (n = 360,000); inhibition, % at 10 µM; multiplex microsphere protease cleavage assay; Lethal factor (Bacillus anthracis), P15917; note: plate controls were buffer without enzyme for full effect and enzyme alone for no effect
Target sequence (P15917 whole entry, looked up): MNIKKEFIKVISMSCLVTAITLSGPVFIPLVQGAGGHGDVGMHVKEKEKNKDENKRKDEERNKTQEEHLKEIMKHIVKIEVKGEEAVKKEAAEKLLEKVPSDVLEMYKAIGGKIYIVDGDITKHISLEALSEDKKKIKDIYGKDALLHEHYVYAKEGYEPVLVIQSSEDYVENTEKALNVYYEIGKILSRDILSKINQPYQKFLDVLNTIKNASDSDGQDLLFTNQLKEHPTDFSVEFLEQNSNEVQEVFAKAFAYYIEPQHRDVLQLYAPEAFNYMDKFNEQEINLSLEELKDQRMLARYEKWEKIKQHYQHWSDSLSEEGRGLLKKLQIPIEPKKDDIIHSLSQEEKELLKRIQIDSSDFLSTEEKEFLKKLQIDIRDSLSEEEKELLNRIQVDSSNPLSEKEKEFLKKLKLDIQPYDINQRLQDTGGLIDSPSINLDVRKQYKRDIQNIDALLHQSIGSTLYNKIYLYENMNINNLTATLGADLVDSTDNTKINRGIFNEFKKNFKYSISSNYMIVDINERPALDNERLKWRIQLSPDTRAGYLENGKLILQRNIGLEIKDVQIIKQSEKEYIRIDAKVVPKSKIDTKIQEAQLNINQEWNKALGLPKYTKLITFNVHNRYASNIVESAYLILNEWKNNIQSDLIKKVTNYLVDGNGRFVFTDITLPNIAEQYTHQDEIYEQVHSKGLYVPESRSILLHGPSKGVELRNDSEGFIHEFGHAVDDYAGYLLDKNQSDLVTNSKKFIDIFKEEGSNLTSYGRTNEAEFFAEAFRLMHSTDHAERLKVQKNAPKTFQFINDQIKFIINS
BH1578 lux ind: inducers of Vibrio cholerae quorum light production without autoinducers, primary screen, BH1578 luxS cqsA deficient, single point; V. cholerae BH1578 lux reporter, luminescence, 6 h; activation, % at 18.7 µM; actives 0.16% (n = 350,000); in the data active = activation mostly above about 9.7%, no sharp cut-off; inconclusive = no clear call, values can overlap the other calls; inactive = mostly below about 3.7%
* = called active by the depositor; i = inactive; ? = inconclusive; nt = no result shown. Only some compounds are listed: those with a hit (about 3.5% of all), similar ones and a draw of the others. Cut-off read from the data, not from the text of the source, unless noted: active = inhibition above about 30%; inconclusive = no clear call, values can overlap the other calls; inactive = below that.

SMILES	Bead autofluor	BoNT A protease	BoNT F protease	Anthrax LF prot	BH1578 lux ind
Cn1c(=O)n(C)c2cc([N+](=O)[O-])c(N3CCN(CCO)CC3)cc21	4704	0	-3	-3	i
COc1ccc(NC(=O)CCNC(=O)c2ccco2)cc1S(=O)(=O)N(C)C	5344	0	1	-2	0
CC1(c2nnc(-c3cccc(Cl)c3)o2)CC(c2ccc(F)cc2)=NO1 (stereo unspecified)	3959	0	-6	3	-1
Cc1onc(-c2c(F)cccc2Cl)c1C(=O)NCCCN1CCOCC1	20261*	?	1	2	i
O=C(O)C(CCC(C(=O)O)c1ccccc1)c1ccccc1 (stereo unspecified)	4477	0	1	-3	i
Cc1ccc2nc(N3CCN(S(=O)(=O)c4ccc(C)c(Cl)c4)CC3)c(C#N)cc2c1	21608*	?	12	13	i
Cc1ccc(NC(=O)CSc2nc3c(c(=O)[nH]2)CCC3)cc1C	17130*	-2	-2	-2	0
Cc1ccc(S(=O)(=O)N2CCCC2C(=O)Nc2nc3ccccc3s2)cc1 (stereo unspecified)	20751*	0	-3	-5	0
Cc1cc(NS(=O)(=O)c2ccc(NC(=O)C(C)Oc3cc(C)c(Cl)c(C)c3)cc2)no1 (stereo unspecified)	5897	2	-6	0	-1
O=C(OCCCOC(=O)c1ccc(O)cc1)c1ccc(O)cc1	4771	3	8	0	i
CCOc1ccc(NC(=O)CSc2nnc(C3CC3)n2N)cc1	23438*	0	2	0	i
COC(=O)Nc1ccc(S(=O)(=O)N(C)C)cc1	20816*	0	-2	-3	0
O=C(Cn1cnc2c(nnn2Cc2ccc(F)cc2)c1=O)NC1CCCC1	22114*	3	4	0	0
N#CCO/N=C(\c1ccccc1)c1ccncc1	16207*	?	-2	-2	i
Cc1cc(=O)[nH]c(SCC(=O)N2CCc3ccccc3C2)n1	20691*	0	0	0	-1
Cc1ccc(CNC(=O)CCn2nc(-c3ccc(Cl)cc3)ccc2=O)cc1	18881*	2	0	-2	i
CC(=O)Nc1ccc(NC(=O)CSCCc2ccccn2)cc1	19811*	2	3	0	0
CCOC(=O)c1c(NC(=O)COC(=O)CCOc2cc(C)ccc2C)sc(C(=O)N(C)C)c1C	4213	0	-4	-1	i
COc1ccc(S(=O)(=O)NCc2ccc(C(=O)O)cc2)cc1	20146*	0	1	0	-1
Cn1c(=O)c([N+](=O)[O-])c(NCCc2ccccc2)c2ccccc21	6773	-4	-25	-6	-1
CC(C)NC(=O)CSc1nc2ccccc2n1-c1ccccc1	22704*	0	-2	1	i
Cc1ccccc1C(=O)NC1CCN(Cc2nnnn2Cc2ccccc2)CC1	10508	-3	3	-15	0
N#Cc1ccc(CN2CCN(C(=O)c3ccc(S(=O)(=O)N4CCCCCC4)cc3)CC2)cc1	?	1	0	-8	2
COCCNC(=O)CSc1nc2nc(C)cc(C)n2n1	22346*	2	4	-1	i
O=C1CC(N2CCN(Cc3ccccc3)CC2)C(=O)N1c1ccccc1 (stereo unspecified)	23947*	0	0	0	-7
SMILES	Bead autofluor	BoNT A protease	BoNT F protease	Anthrax LF prot	BH1578 lux ind
Cc1cccnc1NC1(C(F)(F)F)N=C(c2ccccc2)NC1=O (stereo unspecified)	20365*	1	-1	-2	0
COc1cc(Br)cc2cc(C(=O)N3CCN(c4ccccn4)CC3)c(=O)oc12	23664*	-1	-1	0	i
Cc1ccc(C(=O)Oc2coc(CSc3nnc(NC(=O)C4CC4)s3)cc2=O)cc1	2590	30*	0	-1	-3
CCCCC1CCC(C(=O)Nc2ccccc2)CC1 (stereo unspecified)	16463*	?	-1	-2	i
Cc1ccc([N+](=O)[O-])cc1N=C(c1ccc([N+](=O)[O-])cc1)N1CCOCC1	2108	-1	-9	0	0
O=C(CCn1cnnn1)N1CCCC(Nc2ccc(F)c(F)c2)C1 (stereo unspecified)	5799	1	1	1	0
CCOC(=O)C1(Cc2ccc(Cl)cc2)CCN(C(=O)c2cc(C)nc(C)n2)CC1	2106	0	0	-2	i
CCCC(=O)c1cc(F)c(N2CCN(C(=O)OCC)CC2)cc1C	8786	0	-10	0	-7
COc1cc2c(cc1OC)C(c1cccs1)CC(=O)N2 (stereo unspecified)	5372	0	-3	-2	0
C[C@H](NC(=O)NCc1cccs1)C(=O)O	21235*	3	7	3	i
CCC(C)(C)n1nnnc1C(c1cc2cc(C)cc(C)c2[nH]c1=O)N1CCCC1 (stereo unspecified)	10428	10	2	7	i
Oc1c(C2=NCCNC(C(F)(F)F)=C2)ccc2ccccc12	3156	-2	-10	-4	0
O=c1c(Cl)c(NCCCO)cnn1-c1nc2ccccc2[nH]1	4606	0	13	1	-1
O=C(NCCCO)NC12CC3CC(CC(C3)C1)C2	19797*	3	5	-1	-1
O=C(CN1C(=O)NC2(CCCC2)C1=O)N1CCN(S(=O)(=O)c2ccccc2[N+](=O)[O-])CC1	4312	6	4	0	-1
CCCC(=O)Nc1ccc(Oc2ccc(NC(=O)CCC)cc2)cc1	19816*	?	-2	0	i
O=C(Oc1ccccc1C(=O)N1CCOCC1)c1ccc(Br)cc1	20205*	?	0	1	-4
O=C1CC(N(C(=O)c2ccco2)c2ccc(F)cc2)C(=O)N1c1ccc(F)cc1 (stereo unspecified)	19184*	?	11	1	i
CCN(CC(=O)Nc1ccc(NC(C)=O)cc1)C(=O)c1cccc(S(=O)(=O)N2c3ccccc3CC2C)c1 (stereo unspecified)	?	-1	-7	-3	-1
O=C(NCCNC(=O)c1cc(Cl)ccc1Cl)c1cnccn1	3992	-1	6	-5	i
O=C(NCCO)c1cccc(Nc2nc(-c3ccccc3)c3cc(Cl)ccc3n2)c1	20185*	1	-4	6	-2
CCN(CC)C(=O)CSc1nnc2sc3ccccc3n12	19933*	-1	0	-7	0
COc1cc(C2NC(=O)NC(C)=C2[N+](=O)[O-])cc(OC)c1OC (stereo unspecified)	4544	-1	2	1	i
CSc1ccccc1C(=O)NC1CCCC1	15581	2	1	2	-2
C(=C\n1nnc2ccccc21)/c1ccc[nH]1	4034	5	-9	4	-5
O=C(NN1C(=O)/C(=C/c2cccnc2)SC1=S)C(c1ccccc1)c1ccccc1	21106*	-1	-2	-2	i
COc1ccc2c(c1)[nH]c1c(N3CCSCC3)ncnc12	3701	3	32	3	-1
O=C(Nc1ccc(F)cc1)c1cccnc1N1CCCCC1	21821*	-4	-5	1	i
COCCn1c(-c2ccc(OC)cc2)c(-c2ccc(OC)cc2)oc1=O	3816	-5	5	5	i
